ChEMBL document CHEMBL3988442, “University of Dundee, Small-Polar-MMV Screening Library” (2021)
For some assays here: Measured potencies and affinities stand elsewhere.

Legend:
Design in all cases: scale not given: direction of the effect not stated beside the values
[1] = biological target: Protein translocase subunit SecA (Escherichia coli (strain K12)) (UniProt P10408); assay: Assay to Identify E. coli SecA ATPase Inhibitors; format: functional; details: 30 µM
[2] = biological target: T1, Ubiquitin-activating enzyme e1, putative (Leishmania donovani (strain BPK282A1)) (UniProt E9BSI1); assay: Leishmania donovani Ubiquitin Activating Enzyme (LdE1); format: functional; details: 30 µM
T1 sequence (whole entry): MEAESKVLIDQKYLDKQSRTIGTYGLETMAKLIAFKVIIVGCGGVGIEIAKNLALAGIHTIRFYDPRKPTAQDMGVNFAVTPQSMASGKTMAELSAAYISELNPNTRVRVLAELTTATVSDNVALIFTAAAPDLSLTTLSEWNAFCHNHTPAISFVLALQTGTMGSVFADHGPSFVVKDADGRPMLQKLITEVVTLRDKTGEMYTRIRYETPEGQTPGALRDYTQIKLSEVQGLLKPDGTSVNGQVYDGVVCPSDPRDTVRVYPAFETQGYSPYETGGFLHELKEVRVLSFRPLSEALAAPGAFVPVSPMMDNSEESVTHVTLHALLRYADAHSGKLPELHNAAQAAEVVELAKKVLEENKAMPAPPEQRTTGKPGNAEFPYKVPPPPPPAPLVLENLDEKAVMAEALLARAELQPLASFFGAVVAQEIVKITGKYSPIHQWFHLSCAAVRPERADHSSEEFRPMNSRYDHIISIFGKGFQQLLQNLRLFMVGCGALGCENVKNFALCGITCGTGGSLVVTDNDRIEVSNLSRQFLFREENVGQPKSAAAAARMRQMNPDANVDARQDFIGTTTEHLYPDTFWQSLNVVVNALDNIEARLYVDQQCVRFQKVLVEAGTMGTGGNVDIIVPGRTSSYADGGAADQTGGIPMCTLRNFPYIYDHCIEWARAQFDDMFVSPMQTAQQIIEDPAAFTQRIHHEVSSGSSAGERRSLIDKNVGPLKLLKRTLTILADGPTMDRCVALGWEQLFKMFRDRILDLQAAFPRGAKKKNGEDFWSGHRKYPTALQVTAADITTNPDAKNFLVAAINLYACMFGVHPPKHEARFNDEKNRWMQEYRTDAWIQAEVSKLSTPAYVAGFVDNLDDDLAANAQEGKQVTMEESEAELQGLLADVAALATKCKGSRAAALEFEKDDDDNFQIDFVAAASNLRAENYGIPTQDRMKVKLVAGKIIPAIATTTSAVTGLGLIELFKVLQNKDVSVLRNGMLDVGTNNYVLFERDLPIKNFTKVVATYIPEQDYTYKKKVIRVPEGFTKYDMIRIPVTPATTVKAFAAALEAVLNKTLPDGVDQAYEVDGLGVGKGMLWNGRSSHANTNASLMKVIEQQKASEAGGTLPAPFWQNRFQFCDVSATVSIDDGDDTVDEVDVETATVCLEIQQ

[3] = biological target: AMP-activated protein kinase, AMPK (Homo sapiens) (UniProt P54646+O43741+P54619+Q9UGJ0+Q9Y478+Q13131+Q9UGI9); assay: AMP-dependent Kinase enzyme assay. An in vitro enzyme assay that detects ADP turnover that is directly proportional to AMPK activity. This uses naive AMPK that is activated during the assay with MK-8722; format: functional; details: 30 µM
[4] = biological target: Sialic acid-binding Ig-like lectin 9 (Homo sapiens) (UniProt Q9Y336); assay: Hs-Siglec9 ALPHAscreen SOP 20170721; details: 10 µM
Chain of Sialic acid-binding Ig-like lectin 9 (Homo sapiens) (Q9Y336 whole entry): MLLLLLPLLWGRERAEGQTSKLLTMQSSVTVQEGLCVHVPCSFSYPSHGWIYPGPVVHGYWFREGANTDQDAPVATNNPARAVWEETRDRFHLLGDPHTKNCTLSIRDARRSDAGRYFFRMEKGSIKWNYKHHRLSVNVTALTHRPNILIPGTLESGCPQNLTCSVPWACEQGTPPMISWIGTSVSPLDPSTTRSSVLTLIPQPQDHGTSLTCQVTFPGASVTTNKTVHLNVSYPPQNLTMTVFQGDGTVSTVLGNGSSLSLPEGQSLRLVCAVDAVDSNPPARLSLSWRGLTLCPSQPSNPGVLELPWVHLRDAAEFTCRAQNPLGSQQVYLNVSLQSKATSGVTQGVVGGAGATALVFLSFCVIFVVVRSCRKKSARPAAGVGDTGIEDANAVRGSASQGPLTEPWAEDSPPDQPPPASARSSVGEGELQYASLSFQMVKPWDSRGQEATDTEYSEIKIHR

[5] = system: Trypanosoma cruzi; assay: Trypanosoma cruzi phosphomannomutase and mannose-1-phosphate guanylyltransferase assay; format: functional; details: 10 µM
[6] = biological target: T2, Arginase-2, mitochondrial (Homo sapiens) (UniProt P78540); assay: in vitro enzyme assay to detect the production of urea directly proportional to the activity of Arginase II; format: functional; details: 33.3 µM; also: in the data most compounds retested in dose-response had high values
T2 sequence (whole entry): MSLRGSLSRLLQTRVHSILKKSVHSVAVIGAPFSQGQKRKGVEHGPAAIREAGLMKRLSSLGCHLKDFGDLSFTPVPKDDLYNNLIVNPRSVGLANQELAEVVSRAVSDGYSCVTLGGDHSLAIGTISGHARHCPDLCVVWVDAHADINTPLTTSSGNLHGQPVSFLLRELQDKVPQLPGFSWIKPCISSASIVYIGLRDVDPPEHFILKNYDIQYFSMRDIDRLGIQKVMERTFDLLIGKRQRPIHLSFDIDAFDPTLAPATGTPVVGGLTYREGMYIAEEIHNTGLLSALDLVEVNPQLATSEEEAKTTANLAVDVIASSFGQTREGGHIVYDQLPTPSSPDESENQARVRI

[7] = biological target: T3, Proteasome subunit beta (Trypanosoma cruzi) (UniProt O96673); assay: Trypanosoma cruzi proteasome chymotrypsin-like activity (TcProtChymo) assay.; also: in the data most compounds retested in dose-response had high values; format: functional; details: 9.37 µM
T3 sequence (whole entry): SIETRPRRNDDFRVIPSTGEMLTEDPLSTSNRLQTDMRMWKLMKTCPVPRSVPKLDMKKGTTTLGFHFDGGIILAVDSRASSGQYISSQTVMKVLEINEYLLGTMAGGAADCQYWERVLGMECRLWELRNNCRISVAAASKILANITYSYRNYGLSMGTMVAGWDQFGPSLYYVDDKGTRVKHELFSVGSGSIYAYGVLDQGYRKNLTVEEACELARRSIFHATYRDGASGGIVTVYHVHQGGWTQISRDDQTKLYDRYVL

[8] = organism: Homo sapiens; assay: To identify inhibition of the IFN signalling (Jak-Stat) pathway via expression of an eGFP reporter gene under the control of an IFN-stimulated response element (ISRE) containing MxA promoter.; format: functional; details: 30 µM
[9] = biological target: T4, Tyrosyl-tRNA synthetase, putative (Trypanosoma cruzi (strain CL Brener)) (UniProt Q4DSP6); assay: Trypanosoma cruzi tyrosyl tRNA synthetase (TcYRS) _High Tyrosine SOP; format: functional; details: 30 µM; also: in the data most compounds retested in dose-response had high values
T4 sequence (whole entry): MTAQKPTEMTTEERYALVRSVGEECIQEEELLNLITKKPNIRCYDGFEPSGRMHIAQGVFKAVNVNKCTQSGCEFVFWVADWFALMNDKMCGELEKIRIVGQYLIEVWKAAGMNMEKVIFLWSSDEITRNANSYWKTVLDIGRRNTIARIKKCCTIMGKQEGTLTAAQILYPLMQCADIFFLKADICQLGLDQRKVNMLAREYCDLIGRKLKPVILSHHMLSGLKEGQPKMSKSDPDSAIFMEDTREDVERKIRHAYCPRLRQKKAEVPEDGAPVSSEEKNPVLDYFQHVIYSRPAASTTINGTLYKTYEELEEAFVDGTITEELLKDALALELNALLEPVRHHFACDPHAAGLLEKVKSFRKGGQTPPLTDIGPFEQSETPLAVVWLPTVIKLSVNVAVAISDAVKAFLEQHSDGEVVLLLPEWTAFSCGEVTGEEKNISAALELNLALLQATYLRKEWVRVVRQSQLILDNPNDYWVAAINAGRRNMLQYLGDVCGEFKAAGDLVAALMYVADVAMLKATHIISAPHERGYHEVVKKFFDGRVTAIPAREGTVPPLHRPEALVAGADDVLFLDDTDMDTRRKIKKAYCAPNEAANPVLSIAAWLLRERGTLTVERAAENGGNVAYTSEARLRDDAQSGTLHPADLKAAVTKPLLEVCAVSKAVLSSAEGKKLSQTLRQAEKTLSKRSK

[10] = biological target: T4, Tyrosyl-tRNA synthetase, putative (Trypanosoma cruzi (strain CL Brener)); assay: Trypanosoma cruzi tyrosyl tRNA synthetase (TcYRS) SOP; format: functional; details: 30 µM
[11] = biological target: Chromo domain-containing protein 1 (Saccharomyces cerevisiae (strain ATCC 204508 / S288c) (Baker's yeast)) (UniProt P32657); assay: ScCHD-1 Enzyme Inhibition Assay; format: functional; details: 30 µM; also: in the data most compounds retested in dose-response had high values
Chain of Chromo domain-containing protein 1 (Saccharomyces cerevisiae (strain ATCC 204508 / S288c) (Baker's yeast)) (P32657 whole entry, the tested form may be a part): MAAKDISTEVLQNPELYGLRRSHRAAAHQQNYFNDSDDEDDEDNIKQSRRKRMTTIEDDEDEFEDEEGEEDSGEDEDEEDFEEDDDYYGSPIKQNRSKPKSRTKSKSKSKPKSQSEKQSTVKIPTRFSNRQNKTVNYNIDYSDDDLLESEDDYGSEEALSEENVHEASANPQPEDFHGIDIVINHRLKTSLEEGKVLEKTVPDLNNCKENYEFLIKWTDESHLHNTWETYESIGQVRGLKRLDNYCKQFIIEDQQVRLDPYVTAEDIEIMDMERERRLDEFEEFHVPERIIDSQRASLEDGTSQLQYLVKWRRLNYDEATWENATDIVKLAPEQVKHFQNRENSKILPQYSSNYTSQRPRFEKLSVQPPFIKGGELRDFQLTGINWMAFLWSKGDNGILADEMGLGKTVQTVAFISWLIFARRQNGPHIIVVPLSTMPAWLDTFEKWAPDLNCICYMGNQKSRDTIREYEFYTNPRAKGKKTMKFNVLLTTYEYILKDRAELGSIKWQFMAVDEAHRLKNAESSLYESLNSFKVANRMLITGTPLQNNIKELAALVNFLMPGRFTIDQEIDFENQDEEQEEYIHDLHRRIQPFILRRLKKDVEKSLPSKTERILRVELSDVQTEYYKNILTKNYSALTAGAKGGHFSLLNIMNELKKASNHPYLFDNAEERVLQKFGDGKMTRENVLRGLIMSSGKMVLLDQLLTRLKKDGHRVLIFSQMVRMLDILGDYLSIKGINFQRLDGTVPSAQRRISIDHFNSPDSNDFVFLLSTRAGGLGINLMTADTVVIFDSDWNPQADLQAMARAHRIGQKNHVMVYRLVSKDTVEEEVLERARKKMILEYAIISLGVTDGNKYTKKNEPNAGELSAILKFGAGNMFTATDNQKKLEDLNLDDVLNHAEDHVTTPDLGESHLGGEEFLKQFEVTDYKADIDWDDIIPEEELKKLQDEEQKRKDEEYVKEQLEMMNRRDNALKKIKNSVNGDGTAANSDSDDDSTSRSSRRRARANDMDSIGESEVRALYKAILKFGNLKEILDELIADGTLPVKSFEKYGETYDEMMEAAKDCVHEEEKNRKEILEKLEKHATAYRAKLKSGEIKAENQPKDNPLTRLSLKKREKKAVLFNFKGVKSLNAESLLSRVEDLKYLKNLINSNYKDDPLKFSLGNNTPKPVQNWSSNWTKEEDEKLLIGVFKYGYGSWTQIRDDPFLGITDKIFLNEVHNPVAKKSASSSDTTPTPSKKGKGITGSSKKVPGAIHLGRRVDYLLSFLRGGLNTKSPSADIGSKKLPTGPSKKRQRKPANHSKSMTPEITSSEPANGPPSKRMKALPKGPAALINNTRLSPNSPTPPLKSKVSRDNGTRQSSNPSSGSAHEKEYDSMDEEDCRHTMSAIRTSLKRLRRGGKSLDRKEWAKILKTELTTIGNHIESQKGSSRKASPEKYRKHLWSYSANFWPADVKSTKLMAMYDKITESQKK

Chain of Protein translocase subunit SecA (Escherichia coli (strain K12)) (P10408 whole entry): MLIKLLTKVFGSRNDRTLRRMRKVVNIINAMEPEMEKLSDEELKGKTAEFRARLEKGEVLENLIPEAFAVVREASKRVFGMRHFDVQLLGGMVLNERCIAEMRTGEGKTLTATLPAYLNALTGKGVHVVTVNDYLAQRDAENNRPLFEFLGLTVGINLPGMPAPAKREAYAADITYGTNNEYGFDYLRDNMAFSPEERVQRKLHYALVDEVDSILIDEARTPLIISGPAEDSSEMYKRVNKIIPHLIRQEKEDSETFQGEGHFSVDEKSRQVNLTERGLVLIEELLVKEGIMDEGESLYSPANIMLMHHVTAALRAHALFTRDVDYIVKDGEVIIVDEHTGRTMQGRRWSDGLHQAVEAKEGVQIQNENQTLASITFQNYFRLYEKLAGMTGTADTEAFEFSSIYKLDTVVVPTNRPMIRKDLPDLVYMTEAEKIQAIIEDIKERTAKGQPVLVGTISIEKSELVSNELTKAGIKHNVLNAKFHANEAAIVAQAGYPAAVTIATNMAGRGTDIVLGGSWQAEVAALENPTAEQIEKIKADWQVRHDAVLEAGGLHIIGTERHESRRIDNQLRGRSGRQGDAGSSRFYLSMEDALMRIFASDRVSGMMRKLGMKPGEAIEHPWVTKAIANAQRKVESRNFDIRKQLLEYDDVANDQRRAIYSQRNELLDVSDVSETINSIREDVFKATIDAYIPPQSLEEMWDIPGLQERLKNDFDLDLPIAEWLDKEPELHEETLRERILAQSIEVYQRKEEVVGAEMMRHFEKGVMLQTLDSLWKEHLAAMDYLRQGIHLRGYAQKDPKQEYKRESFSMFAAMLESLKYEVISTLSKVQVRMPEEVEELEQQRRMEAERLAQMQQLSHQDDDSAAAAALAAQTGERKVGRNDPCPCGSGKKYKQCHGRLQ

Compound | Percent Effect [1] [%] | Percent Effect [2] [%] | Percent Effect [3] [%] | Percent Effect [4] [%] | Percent Effect [5] [%] | Percent Effect [6] [%] | Percent Effect [7] [%] | Percent Effect [8] [%] | Percent Effect [9] [%] | Percent Effect [10] [%] | Percent Effect [11] [%]
O=C(c1ccco1)N1CCCC1C1CCN(Cc2ccccc2)CC1 (configuration not stated) | -3.11 | 7.89 | 6.52 | -0.267 | -2.24 | 4.73 | 17.9 | 8.16 | 6.38 | 10.4 | -2.37
CC(C)c1n[nH]c(C2CN(C(=O)C3=COCC3)CCO2)n1 (configuration not stated) | -3.67 | 2.63 | 1.65 | 11.9 | 0.0934 | 5.4 | -5.33 | -8.69 | 2.46 | 3.7 | 10.5
O=C(c1cc2c(s1)CCC2)N1CCCCC1Cn1cccn1 (configuration not stated) | -4.04 | 10.8 | -1.14 | 3.35 | -5.11 | -3.88 | -0.539 | 2.18 | 4.95 | 6.1 | 1.75
CC(C)(C)OC(=O)N1CCCC[C@H]1C(=O)NCc1nccs1 | -0.685 | 0 | -2.33 | 5.11 | 5.18 | 16.6 | 0.944 | -20.1 | 4.3 | 8.64 | -4.5
Cc1oc(C(=O)O)cc1S(=O)(=O)Nc1ccc(Cl)c(F)c1 | -4.46 | 0 | 1.91 | 3.7 | -5.24 | 2.85 | -2.2 | 27.1 | -2.91 | -4.88 | -4.31
O=C(c1cnccn1)N1CCN(Cc2csc(-c3ccccc3)n2)CC1 | -3.77 | -2.7 | 9.72 | -0.413 | -6.04 | 0.185 | 0.898 | 19.6 | -4.95 | -1.22 | 7.87
COCC(=O)N1CC[C@@H]2CN(Cc3cccc(Cl)c3)S(=O)(=O)[C@@H]2CC1 | -3.3 | 10.7 | -2.58 | -5.34 | -6.18 | -55 | 9.74 | 5.42 | -3.12 | 12.5 | -5.91
Cc1cc(C)nc(NC(=O)C(C)Oc2ccc3c(c2)OCO3)n1 (configuration not stated) | -1.24 | 5.2 | -2.31 | 4.95 | 5.21 | 0 | 19.6 | 5.23 | 8.6 | 18.5 | -2.76
CCCc1n[nH]c(C2CN(C(=O)c3ccco3)CCO2)n1 (configuration not stated) | -3.05 | 0 | 2.64 | -8.28 | -1.03 | 2.52 | 8.71 | -11.3 | 0.493 | -1.24 | 13.1
COC[C@]12COC[C@H]1CN(Cc1cc(OC)cc(OC)c1)C2 | -2.64 | 2.7 | -1.96 | 2.27 | 4.59 | 6.05 | 11.2 | -4.13 | 1.08 | 7.69 | 2.95
O=C(c1ccsc1)N1C[C@@H]2C[C@@H](c3nnc(C4CC4)o3)O[C@@H]2C1 | -1.51 | 7.79 | 6.12 | 6.45 | -4.63 | 5.81 | 3.31 | 15 | 1.06 | 3.85 | -4.38
COc1ccccc1N1CCC(CNCc2cccc(C#N)c2)C1 (configuration not stated) | -2.81 | 8.11 | 9.38 | -7.09 | 3.11 | -8.82 | 17.3 | -10.4 | 13.3 | 18.5 | 10.3
Fc1cnc(N2C[C@H]3CCC[C@@]3(COc3ccccn3)C2)nc1 | -1.64 | 1.33 | 6.16 | 4.78 | -3.93 | -1.94 | 10.5 | -10.5 | 5.29 | 2.56 | -5.06
CCn1nc(C)c(CCn2ccnc2-c2cc3n(n2)CCCNC3)c1C | -3.39 | 2.67 | 0.691 | 0.912 | -3.02 | 4.17 | 8.2 | 12.4 | 2.73 | 8.64 | -6.3
CCc1c(C(=O)N2CCN(CC(N)=O)CC2)cnn1C(C)(C)C | -6.88 | 13.2 | -1.82 | 18.1 | 5.32 | 3.6 | 11.9 | -6.74 | 4.43 | 11.1 | -7.68
CC(C)c1nnc2n1CCN(CC(=O)Nc1sccc1C#N)C2 | -8.13 | 7.89 | -4.21 | -3.31 | -3.83 | 1.08 | -3.13 | -0.485 | -2.46 | -6.17 | 3.89
CC(=O)N1CCCC1c1nnc2n1CCCCC2 (configuration not stated) | -8.8 | -32.4 | 1.68 | -1.76 | -0.195 | 5.42 | 6.85 | 5.46 | 7.92 | 13.4 | -5.77
CO[C@H]1CCN(c2ccc(C)nn2)[C@H]1Cc1cnn(C)c1 | -5.98 | 2.7 | -6.04 | 1.75 | 0.977 | 0.417 | 14.4 | -17.9 | 9.9 | 11 | -6.2
CC(=O)Nc1cccc(C(=O)Nc2cnc3n2CCCC3)c1 | -3.85 | 4.17 | -0.344 | 0.164 | -1.46 | 3.53 | 6.14 | 17.5 | 4.21 | 5.13 | -3.23
NC(=O)CN1CCC(NC(=O)c2ccn(-c3cccc(F)c3)n2)CC1 | -1.05 | 4.17 | -2.99 | -2.99 | -7.68 | 3.97 | 11.1 | 0.719 | 1.05 | -2.56 | -2.21
Cc1ncc(C(=O)N2C[C@H]3CC[C@@H]2CN(S(=O)(=O)N(C)C)C3)c(C)n1 | -2.89 | 16 | -1.8 | 16.2 | 2.82 | 27.6 | 17.3 | 1.16 | 7.1 | 16.1 | -6.2
Cc1cc(-c2cnn(CCNC(=O)C3CCCO3)c2C2CC2)on1 (configuration not stated) | -5.64 | 4.05 | 12 | 8.12 | 5.34 | 0.232 | 3.59 | 0.87 | 2.15 | 11.7 | 0.889
